Screening results from PubChem BioAssay.
Gal4-VP16 FLuc: inhibits Gal4-VP16 luciferase reporter, ROR gamma counter-screen. Drosophila S2 Gal4-VP16 UAS-luciferase, luminescence, 20 h. Potency, µM (titrated, usually from 53.6 µM), actives largely listed as inhibitors. hit rate 3.5% among 310,000;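 note: Gal4-VP16 expression switched on by copper sulfate through the metallothionein promoter; nearly all actives have a fitted effect of over 50% in size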
TDP1 block: blocks human tyrosyl-DNA phosphodiesterase 1. recombinant TDP1, AlphaScreen DNA substrate cleavage. Potency, µM (series often up to 130 µM), actives largely listed as inhibitors. hit rate 0.28% among 350,000. AID 485290; note: nearly all actives have a fitted effect of over 40% in size
Target sequence (Q9NUW8 whole entry, looked up): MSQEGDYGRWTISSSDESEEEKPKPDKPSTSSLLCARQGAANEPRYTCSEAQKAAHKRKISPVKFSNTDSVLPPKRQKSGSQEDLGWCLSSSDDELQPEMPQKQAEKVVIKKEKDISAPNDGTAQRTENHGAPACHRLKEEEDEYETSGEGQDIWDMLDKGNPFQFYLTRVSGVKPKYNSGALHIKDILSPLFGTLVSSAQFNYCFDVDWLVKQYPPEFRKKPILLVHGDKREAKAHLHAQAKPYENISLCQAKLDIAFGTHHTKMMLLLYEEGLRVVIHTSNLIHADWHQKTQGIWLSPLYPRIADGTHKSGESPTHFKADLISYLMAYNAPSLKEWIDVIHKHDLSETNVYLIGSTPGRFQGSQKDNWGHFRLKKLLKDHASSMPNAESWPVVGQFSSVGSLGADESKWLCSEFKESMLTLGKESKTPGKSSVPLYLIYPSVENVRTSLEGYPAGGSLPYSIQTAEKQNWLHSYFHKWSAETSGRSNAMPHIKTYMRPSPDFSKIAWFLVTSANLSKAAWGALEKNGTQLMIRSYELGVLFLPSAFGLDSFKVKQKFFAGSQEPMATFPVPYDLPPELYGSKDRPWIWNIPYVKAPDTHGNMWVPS
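Recombinant human Tdp1 (E. coli-expressed, 1 nM final) preincubated with compounds 15 min at room temperature, then 5'-biotin/3'-phosphotyrosine-FITC DNA substrate (15 nM final) added for 5 min. AlphaScreen beads (10 ug/ml final) added 10 min; cleavage lowers signal.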
TDP1 cell CPT: DT40-hTDP1 cell growth loss with CPT. chicken DT40 Tdp1-/-;hTDP1 cells + 20 nM CPT, ATP luminescence, 48 h. Potency, µM (doses to about 46.2 µM), most hits filed as inhibitors. hit rate 12% among 420,000. AID 686979; note: nearly all actives have a fitted effect of over 55% in size
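Chicken DT40 Tdp1-/- cells stably complemented with human TDP1 were seeded at 400 cells/well in medium containing 20 nM camptothecin, exposed to pin-transferred compounds, and grown at 37 °C for at least 48 hr. Viability was read as ATP luminescence.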
RORg inh: inhibitors of mouse ROR gamma transcriptional activity; P51450; Drosophila S2 Gal4-RORgamma UAS-luciferase reporter, 20 h; Potency, µM (doses to about 53.6 µM), usual class: inhibitors; hit rate 5.4% among 310,000; AID 2551; note: nearly all actives have a fitted effect of over 60% in size
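Stable Schneider cell line, Gal4 DNA-binding domain fused to ROR gamma, UAS-luciferase. Cmpd 1 hr RT → CuSO4 700 uM final → 20 hr RT → luciferase reagent 10 min → luminescence.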
TDP1 cell noCPT: qHTS for Inhibitors of human tyrosyl-DNA phosphodiesterase 1 (TDP1): qHTS in cells in absence of CPT. DT40 Tdp1-/- hTDP1 cells, no CPT, ATP luminescence, 48 h. hit rate 15% among 420,000. Potency, µM (doses to about 46.2 µM), actives largely listed as inhibitors. AID 686978, 2013; note: nearly all actives have a fitted effect of over 55% in size
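Growth of hTDP1-complemented DT40 Tdp1-knockout cells is measured by ATP luminescence after at least 48 hr compound exposure at 37 °C, with DMSO substituting for the 20 nM CPT used in the parallel screen.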
Numbers stand for hits; i = inactive; ? = inconclusive; nt = not tested or not shown; [ ] = dose if it differs, or a comment. A selection: hits, their analogues and other compounds. The true share with any hit is near 19%. Calls come from the whole dose curve; as a rule, active = well fitted curve in the direction sought with a large enough effect; inconclusive = small, poorly fitted or top-dose-only effect, or another doubt; inactive = no such curve, though single readings can be large; an effect the other way counts as inactive or inconclusive.

SMILES | Gal4-VP16 FLuc | TDP1 block | TDP1 cell CPT | RORg inh | TDP1 cell noCPT
C[C@@]12C(=O)Nc3cc(F)c(F)cc3C(=O)N1[C@H]1c3ccccc3OC[C@@H]1[C@@H]2c1ccccc1 | nt | nt | ? | nt | 18µM
CCS(=O)(=O)c1ncc(Cl)c(C(=O)N2CCN(c3cccc(Cl)c3)CC2)n1 | nt | i | 0.26µM | nt | 0.21µM
CCOC(=O)/C(=N\Nc1ncnc2ccccc12)c1ccc(C)cc1 | 13µM | nt | i | 5.6µM | i
Cc1ccc(CN(c2ccc(C(=O)NCc3ccc4c(c3)OCO4)cc2)S(C)(=O)=O)cc1 | i | i | ? | i | ?
O=C(CC1C[C@H](C(=O)N2CCCCC2)[C@@]2(CCc3ccccc3)c3[nH]c4ccccc4c3CCN2C1=O)NCc1cccc(C(F)(F)F)c1 (stereo not given in full) | nt | i | ? | nt | 16µM
COc1ccc(-c2cc(C)cc3c2OC(CNC(=O)c2cc(C(C)C)on2)C3)nn1 (stereo not given) | nt | nt | i[9.04 µM] | nt | i
CCc1nc2sc3ccccc3c(=O)c2c(=O)n1CCOC | i | i | i | i | ?
Oc1ccc(C[C@H]2CN([C@@H](Cc3ccc(O)cc3)CN3CCC[C@@H]3CN3C(=S)NC[C@@H]3Cc3ccccc3)C(=S)N2CC2CCCCCC2)cc1 | nt | nt | 16µM | nt | 23µM
CCOc1ccccc1N1CCN(CC(O)COCc2cccs2)CC1 (stereo not given) | ? | i | i | i | i
Cc1cc(C)n(-c2nc3ccccc3c(=O)n2OCC(N)=O)n1 | 20µM | i | i | 6.3µM | i
COc1ccc(NC(=O)N(C)C[C@H]2Oc3c(NC(=O)Nc4ccc5c(c4)OCO5)cccc3C(=O)N([C@H](C)CO)C[C@@H]2C)cc1 | nt | i | ? | nt | ?
O=C(COc1ccc(Cl)cc1Cl)Nc1ccccn1 | 2.8µM | i | i | i | i
Cc1cc(NC(=O)COC(=O)[C@@H](NS(=O)(=O)c2ccc(Br)cc2)C(C)C)no1 | i | i | ? | i | i
Cc1ccc(NC(=O)CN2C(=O)N/C(=C/c3ccccc3OCc3cccc(C(=O)O)c3)C2=O)cc1 | i | i[0.0935 µM] | i | i | i
NC(=O)Nc1ccc(C(=O)OCC(=O)N(Cc2ccccc2)C2CCS(=O)(=O)C2)cc1 (stereo not given) | i | i | i | i | i
COc1cc(C2N=C(N)Nc3nc4ccccc4n32)ccc1OCCC(C)C (stereo not given) | nt | i | 23µM | nt | 18µM
O=C(Nc1ccccc1)c1cccc2c(Br)cccc12 | i | i | i | i | i
COc1ccc(CNC(=O)COC(=O)CN2C(=O)C(C)Oc3ccc(C)cc32)cc1 (stereo not given) | i | i | i | i | i
Cc1ccc(Cn2ncc(Cl)c(Cl)c2=O)cc1 | ? | i | 5.2µM | ? | 3.3µM
COCCNC(=S)N/N=C(\C)c1ccc(OC(F)F)cc1 | 7.94µM | nt | 16.4µM | 2.24µM | i
O=C(C=Cc1cccc(O)c1)c1ccccc1O | nt | nt | ? | nt | 15µM
COc1cc(OC)cc(-c2cc3cc4c(cc3cn2)OCO4)c1 | nt | i | 0.651µM | nt | 0.517µM
CCOC(=O)c1ccc(NC(=O)CN(Cc2ccc(C)cc2)S(=O)(=O)c2ccc(C)cc2)cc1 | nt | i[2.28 µM] | 13µM | nt | 13µM
CC1Cc2nc(SCC(=O)Nc3ccc4c(c3)OCO4)n(CCc3ccccc3)c(=O)c2S1 (stereo not given) | i | i | ? | ? | ?
CCc1ccc(NC(=O)C(=O)NCCc2csc(-c3ccc(C(F)(F)F)cc3)n2)cc1 | nt | i | i | nt | ?
Cc1ccc2c(c1)c(-c1csc(N)n1)c(C)n2C | i | nt | i | i | i
CN1CCN(C(=S)NC(=O)/C=C/c2cccs2)CC1 | ? | i | i | 10µM | i
CCc1nnc(NC(=O)OCc2ccccc2)s1 | i | i | i | i | i
